The supplement of paper PMC12297408
Values joined by “and” are separate entries in the source; they are usually repeats but may differ in a detail not shown here. Equal values may be shown once. A number with no mark means an inactive call.

System: Plasmodium falciparum NF54/iGP1_RE9H ulg8 stage V gametocytes
Assay: gametocyte viability (luciferase signal relative to DMSO control) (% of DMSO control); higher = less gametocytocidal activity, active = 50 or less
Conditions: exposure time: 72 h
Method in brief: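 Viability was calculated relative to the mean of DMSO vehicle wells on each plate. Day-12 stage V gametocytes of line NF54/iGP1_RE9Hulg8 (~2.5% gametocytemia, 3% hematocrit, 0.5% Albumax II medium) were exposed in 96-well plates to compounds at final 10 µM or 1 µM, one well each, for 72 h at 37 °C. Luminescence was then read on an IVIS Lumina II after D-luciferin addition.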

Compound: O=c1c(-c2ccc(O)cc2)coc2cc(O)ccc12 [Daidzein]
- gametocyte viability (concentration: 1 µM): 116
- gametocyte viability (concentration: 10 µM): 109

Compound: CC(C)(C)c1cc(NC(=O)Nc2ccc(-c3cn4c(n3)sc3cc(OCCN5CCOCC5)ccc34)cc2)no1 [Quizartinib (AC220)]
- gametocyte viability (concentration: 1 µM): 97.7
- gametocyte viability (concentration: 10 µM): 85.9

Compound: Fc1cc(-c2cccc3ncc(-c4cnn(C5CCNCC5)c4)nc23)cc(F)c1CN1CCOCC1
- gametocyte viability (concentration: 1 µM): 107
- gametocyte viability (concentration: 10 µM): 80

Compound: CC(=O)c1c(C)c2cnc(Nc3ccc(N4CCNCC4)cn3)nc2n(C2CCCC2)c1=O
- gametocyte viability (concentration: 1 µM): 98
- gametocyte viability (concentration: 10 µM): 103

Compound: Cc1nc(Nc2ncc(C(=O)Nc3c(C)cccc3Cl)s2)cc(N2CCN(CCO)CC2)n1
- gametocyte viability (concentration: 1 µM): 95.3
- gametocyte viability (concentration: 10 µM): 87.3

Compound: CCN1CCN(Cc2ccc(-c3cc4c(N[C@H](C)c5ccccc5)ncnc4[nH]3)cc2)CC1
- gametocyte viability (concentration: 1 µM): 96.1
- gametocyte viability (concentration: 10 µM): 52.6

Compound: Cc1cc(Nc2nc(N[C@@H](C)c3ccc(F)cc3)c(C#N)cc2F)n[nH]1
- gametocyte viability (concentration: 1 µM): 97.5
- gametocyte viability (concentration: 10 µM): 99.6

Compound: COc1ccc(-c2ccc3c(N4CCOCC4)nc(N4C[C@@H](C)O[C@@H](C)C4)nc3n2)cc1CO
- gametocyte viability (concentration: 1 µM): 97.1
- gametocyte viability (concentration: 10 µM): 108

Compound: O=C1c2ccccc2-c2n[nH]c3cccc1c23
- gametocyte viability (concentration: 1 µM): 95.3 and 98.9
- gametocyte viability (concentration: 10 µM): 90.5 and 106

Compound: CC[C@H](Nc1ncnc2[nH]cnc12)c1nc2cccc(F)c2c(=O)n1-c1ccccc1
- gametocyte viability (concentration: 1 µM): 95.1
- gametocyte viability (concentration: 10 µM): 95.9

Compound: O=C(c1ccc(/C=C/c2n[nH]c3ccccc23)cc1)N1CCNCC1
- gametocyte viability (concentration: 1 µM): 104
- gametocyte viability (concentration: 10 µM): 93.7
